Screens: PubChem, several laboratories
Compounds with a hit are over-represented: about 3.1% of the library has one in this group of screens.
NCF1 inh – p47phox (human) inhibition; inhibition, % at 24.7 µM; p47phox/p22phox peptide binding, fluorescence polarization, 2 h; actives 0.53% (n = 220,000); P14598; AID 1274;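 active means inhibition above about 30%, limit read from the data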;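 further: 0% = p47phox with labelled peptide and 100% = labelled peptide alone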
Mcl1-Noxa inh – disrupts binding of human Mcl-1 to Noxa peptide; Q07820; TR-FRET Mcl-1/Noxa peptide binding, 2 h; inhibition, % at 21.7 µM; actives 1.5% (n = 220,000); AID 1022;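 active means compounds that cut the protein-peptide binding signal by more than 50% relative to plate controls in a single-dose test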;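 further: His-tagged Mcl-1 with rhodamine Noxa BH3 peptide and terbium anti-His antibody; 0% = Mcl-1 plus Noxa peptide wells and 100% = peptide-only wells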
Target sequence (Q07820 whole entry, looked up): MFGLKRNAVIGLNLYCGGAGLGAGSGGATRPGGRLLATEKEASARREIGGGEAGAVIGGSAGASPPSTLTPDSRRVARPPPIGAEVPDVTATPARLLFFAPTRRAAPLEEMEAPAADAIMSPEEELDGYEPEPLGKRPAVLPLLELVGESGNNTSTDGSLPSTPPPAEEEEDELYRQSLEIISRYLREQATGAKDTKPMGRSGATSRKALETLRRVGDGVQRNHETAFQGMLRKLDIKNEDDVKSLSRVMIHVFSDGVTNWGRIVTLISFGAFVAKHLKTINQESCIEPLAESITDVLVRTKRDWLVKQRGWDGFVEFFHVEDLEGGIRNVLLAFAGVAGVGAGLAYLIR
Mcl-1 Bim block – disrupts Bim peptide binding to human Mcl-1. Bead-based flow cytometry, Bim peptide-Mcl-1 binding. Q07820. actives 0.1% (n = 190,000). inhibition, % at 10 µM; in the data active means inhibition above about 40%;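 further: 0% = no compound tracer wells and 100% = peptide blocker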
Mcl1-Bid inh – Mcl-1/Bid interaction inhibition | inhibition, % at 21.7 µM | TR-FRET Mcl-1/Bid-Dy647 peptide binding, 1536-well | AID 1021 | Q07820 | actives 0.97% (n = 220,000);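 active means compounds that cut the binding signal by more than half at the single screening dose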;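 further: His-tagged Mcl-1 with europium anti-His antibody binding Bid BH3 peptide; 0% = Mcl-1 plus peptide wells and 100% = peptide-only wells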
14-3-3 Bad PPI – disrupts binding of bovine 14-3-3 zeta to phospho-Bad peptide. TR-FRET 14-3-3zeta/Dy647-pBad peptide displacement, 1 h. inhibition, % at 21.7 µM. actives 0.71% (n = 220,000). AID 781;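 active means inhibition above about 70%, limit read from the data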;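 further: 0% = full 14-3-3 plus peptide FRET controls and 100% = background without 14-3-3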
Target sequence (P63103 whole entry, looked up): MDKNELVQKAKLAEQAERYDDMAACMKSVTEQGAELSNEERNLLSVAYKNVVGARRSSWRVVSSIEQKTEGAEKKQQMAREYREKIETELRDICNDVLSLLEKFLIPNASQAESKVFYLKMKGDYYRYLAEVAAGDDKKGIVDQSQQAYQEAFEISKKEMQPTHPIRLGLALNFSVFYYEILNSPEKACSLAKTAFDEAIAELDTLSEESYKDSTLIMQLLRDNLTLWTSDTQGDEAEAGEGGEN
Numbers without * were called inactive; nt = no result given; [ ] = dose if it differs, or a comment.

SMILES	NCF1 inh	Mcl1-Noxa inh	Mcl-1 Bim block	Mcl1-Bid inh	14-3-3 Bad PPI
CC#C[C@]1(O)CC[C@H]2[C@@H]3CCC4=CC(=O)CCC4=C3[C@@H](c3ccc(N(C)C)cc3)C[C@@]21C	0	67*	0	-24	4
CCC(=O)Nc1cccc(C(=O)OCc2cccc([N+](=O)[O-])c2)c1	-7	6	14	-7	2
CN(C)C(=O)/C(C#N)=C\c1cc(Br)c(Sc2ccc(Cl)cc2)o1	4	9	-3	100*	-2
O=C(O)CN1C(=O)/C(=C/c2ccc(SCc3ccccc3)o2)SC1=S	-202	-18	2	2	6
COc1cccc(CNc2ccc(F)c(Cl)c2)c1	-18	24	0	2	78*
Fc1ccccc1N1CCN(CC2CC3C=CC2C3)CC1 (stereo not drawn)	-1	14	0	-37	19
CCCCc1ccc(-c2nc(NC(=O)C3C4CCC(O4)C3C(=O)O)sc2C)cc1 (stereo not drawn)	-21	4	-3	-54	12
O=[N+]([O-])c1ccc(-c2cn(-c3ccccc3)c(=S)[nH]2)cc1	-6	34	-7	-17	-2
O=C(CNC(=O)c1ccc(N2C(=O)c3ccccc3C2=O)cc1)OCC(=O)c1ccc(Cl)cc1	-18	-11	-5	7	-5
C=CS(=O)(=O)c1sc(Cl)c(N2CCOCC2)c1[N+](=O)[O-]	23	67*	8	69*	43
C/C=C\C=C/C(=O)Nc1cccc(C2=NOC3(C2)C[C@H](C(N)=O)N(C(=O)Cc2ccc([N+](=O)[O-])cc2)C3)c1 (stereo partly drawn)	-17	65*	nt	6	3
CC(=O)Nc1ccc(N=Cc2ccc[nH]2)cc1	-7	7	-4	-34	7
Cc1cc(C(=O)NCCCN(C)C)c2ccccc2n1	3	1	52*	2	-3
Clc1ccc(OCc2nnc(-c3ccccc3Br)o2)c(Cl)c1	43*	4	38	-4	17
CN(C)c1ccc(NC(=O)c2cccc(N3C(=O)CCC3=O)c2)cc1	-3	64*	0	-55	-23
OC(CNCc1ccccc1)Cn1ccc2ccccc21 (stereo not drawn)	-17	19	-3	-5	-2
COC(=O)C1(C(=O)OC)NOC2C(=O)N(c3ccccc3)C(=O)C21 (stereo not drawn)	1	4	-4	0	0
CCc1nnc(NC(=O)CSc2nc(-c3ccc(F)cc3)cc(-c3ccccc3)c2C#N)s1	29	-14	-14	60*	20
CCOC(=O)C1CCCN(CC(=O)Nc2cc(C)cc(C)c2)C1 (stereo not drawn)	3	20	2	3	11
CC(C)N(C(=O)C[n+]1ccsc1N)c1ccccc1	-4	11	0	2	2
CCn1c2ccccc2c2cc(N)ccc21	-3	62*	-8	-7	2
Cc1cccc(N2CCN(S(=O)(=O)c3ccc4c(c3)n(C)c(=O)c(=O)n4C)CC2C)c1 (stereo not drawn)	-3	41	-4	56*	1
CC(=O)Nc1cccc(C(=O)/C=C/c2ccco2)c1	-15	19	0	-17	7
CCOC(=O)C1CCCN(c2ccc(NC(=O)c3snc4c(=O)[nH]cnc34)cc2)C1 (stereo not drawn)	1	63*	-3	-60	12
Cc1c(C#N)c(O)n(C)c(=O)c1N=Nc1ccc(S(N)(=O)=O)cc1	-6	28	5	-30	-5
SMILES	NCF1 inh	Mcl1-Noxa inh	Mcl-1 Bim block	Mcl1-Bid inh	14-3-3 Bad PPI
Cc1ccc(NC(=O)c2noc3c2CCC3)cc1C	2	54*	-1	-50	43
CCOC(=O)c1cnc2c(ccc3ccccc32)c1NCCO	-15	10	-3	8	-1
S=c1[nH]nc(-c2ccc3ccccc3n2)o1	-5	26	1	-28	82*[fluorescence artefact?]
O=C(CC1S/C(=N/N=C/c2ccco2)NC1=O)Nc1ccccc1 (stereo not drawn)	-5	18	-1	-31	-13
CC1=NOC(=O)/C1=C/c1ccc(N(C)C)cc1	181*	24	-2	-32	-14
CCc1ccc(-c2csc(NC(=O)Oc3ccccc3)n2)cc1	30*	13	-14	-16	1
Cc1cccc(CN2CCc3c(OCC(=O)NCc4ccco4)cccc3C2=O)c1	-4	3	-7	95*	6
O=C(CCCN1C(=O)c2ccccc2C1=O)Nc1ccc2c(c1)OCCO2	1	14	5	-23	-10
CN(CCOc1ccccc1)CC(=O)Nc1cccc(Br)c1	0	29	-7	31	74*
Cc1ccc2nc(/C(C#N)=C\c3ccc([N+](=O)[O-])o3)[nH]c2c1	-24	66*	0	52*	5
COc1ccc(-c2cc(C(=O)NCC3CCCO3)c3cc(C)ccc3n2)cc1 (stereo not drawn)	-9	17	3	-17	77*
CN1CCN(c2ccc(NC(=O)CN3CCOCC3)cc2F)CC1	5	16	0	-23	-1
O=C(Cc1cccs1)Nc1ccc(S(=O)(=O)N2CCCCC2)cc1	-60	66*	-2	24	1
O=C(COc1ccc(S(=O)(=O)N2CCCCC2)cc1)NCc1cccnc1	35*	-20	3	-39	-1
O=c1cc(-c2ccc(O)c(-c3c(O)cc(O)c4c(=O)cc(-c5ccc(O)cc5)oc34)c2)oc2cc(O)cc(O)c12	-76	112*	0	22	3
C=C(C)c1cccc(C(C)(C)NC(=O)N(C)C2CCN(C)CC2)c1	110*	19	-2	-42	5
CC(=O)N1CCN(Cc2nc3cc(NC(=O)c4ccc(F)cc4)ccc3n2C)CC1	-6	-15	0	-16	1
O=C(/C=C/c1ccccc1)c1ccc(NC2=NCCCS2)cc1	-12	84*	-2	12	-6
CC1=C/C(=C\c2ccc(Br)o2)C(=O)O1	-13	71*	-6	-5	8
CCOC(=O)c1c(C)oc2c1c(C(c1cccnc1)N1CCCCC1)c(O)c1ccccc12 (stereo not drawn)	-6	98*	0	60*	19
CC(CN1CCN(C)CC1)OC(=O)c1ccccc1Cl (stereo not drawn)	3	7	0	-37	85*
CN(C)c1ccc(/C=C2/NC(=O)NC2=O)cc1	-14	19	-2	-79	0
O=C1Nc2ccccc2Nc2ncccc21	-47	-10	-2	-55	2
